Experimental data taken from PubChem BioAssay (NCATS).
Records with an inconclusive call do not appear. Active and inactive are the calls of the source. Calls come from the whole dose curve; as a rule, active = well fitted curve in the direction sought with a large enough effect; inconclusive = small, poorly fitted or top-dose-only effect, or another doubt; inactive = no such curve, though single readings can be large; an effect the other way counts as inactive or inconclusive.

Tests used:
[1] = MultiTox-Fluor Cytotoxicity Assay - LYMP1-001 - Dead Cells (AID 946)
Outline: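 Seed 2500 LYMP1-001 cells/well, incubate 5 hr at 37 C; add compound, 16 hr at 37 C; add MultiTox-Fluor reagent, 60 min RT; read dead-cell fluorescence Ex/Em=485/520. Normalize to DMSO and 15 uM tetraoctylammonium bromide.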

[2] = MultiTox-Fluor Cytotoxicity Assay - LYMP1-001 - Live Cells (AID 947)
[3] = Cell Viability - LYMP1-002 - Assay at 16 hr (AID 948)
Outline: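 Seed 2500 LYMP1-002 cells per well in complete medium and hold 5 hr at 37 C. Add compound across a concentration series and incubate 16 hr at 37 C. Add CellTiter-Glo, wait 30 min at room temperature, read luminescence.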

[4] = MultiTox-Fluor Cytotoxicity Assay - LYMP1-002 - Live Cells (AID 955);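 note: cells exposed to compound for 16 hours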
Outline: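 In this qHTS viability format, lymphoblastoid cells (LYMP1-002, human) received compound for 16 hr at 37 C. Fluorogenic GF-AFC cleavage by viable cells was detected at 405/510 nm after 1 h at room temperature.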

[5] = MultiTox-Fluor Cytotoxicity Assay - LYMP1-002 - Dead Cells (AID 960); note: nearly all actives have a fitted effect of over 60% in size
Outline: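 Concentration-dependent increases in membrane-leaked protease activity are quantified in LYMP1-002 cells after 16 hr treatment; values are normalized against DMSO and tetraoctylammonium bromide (15 uM) controls and AC50 derived by Hill modeling.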

[6] = MultiTox-Fluor Cytotoxicity Assay - LYMP1-003 - Dead Cells (AID 961); note: nearly all actives have a fitted effect of over 70% in size
Outline: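 LYMP1-003 lymphoblastoid, 2500 cells/well, 5 hr settle then 16 hr cpd at 37 C; MultiTox-Fluor reagent 60 min RT; Ex/Em 485/520 dead-cell signal; norm. DMSO = 0%, 15 uM tetraoctylammonium bromide = 100%; Hill AC50.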

[7] = MultiTox-Fluor Cytotoxicity Assay - LYMP1-003 - Live Cells (AID 962);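 note: cells exposed to compound for 16 hours at 37 °C; cytotoxic hits lower the live-cell protease signal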
Outline: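 Human lymphoblastoid line LYMP1-003 in complete culture medium, treated 16 hr with titrated compounds. Viable cells quantified via cell-permeant GF-AFC substrate fluorescence; AC50 derived by Hill fitting.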

[8] = Cell Viability - LYMP1-003 - Assay at 24 hr (AID 963)
Outline: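 The lymphoblastoid line was treated with titrated compounds for 24 hours, and viable cell number estimated from luciferase-based ATP luminescence.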

[9] = Cell Viability - LYMP1-003 - Assay at 40 hr (AID 964); note: series mostly up to about 92 µM; nearly all actives have a fitted effect of over 60% in size
Outline: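 Acute toxicity is scored as a concentration-dependent loss of intracellular ATP in LYMP1-003 cells (2500/well, complete medium) after 40 hr at 37 C, measured by CellTiter-Glo luminescence; AC50 values derive from standard Hill modelling.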

[10] = Cell Viability - LYMP2-003 (AID 965);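 note: cells exposed to compounds for 24 h before reading; nearly all actives have a fitted effect of over 50% in size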
Outline: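 Seed 2500 lymphoblastoid cells/well; incubate 5 hr, 37 C; add compounds; incubate 24 hr, 37 C; add CellTiter-Glo, 30 min RT; read luminescence. AC50 from Hill fit.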

[11] = Cell Viability - LYMP2-004 (AID 966); note: nearly all actives have a fitted effect of over 65% in size
Outline: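 Viable-cell number estimated from ATP luminescence (CellTiter-Glo) in 2500 human lymphoblastoid cells/well after 24 hr at 37 C with compound. AC50 fitted to the standard Hill equation.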

[12] = Cell Viability - LYMP2-005 (AID 967);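 note: series mostly up to about 92 µM; cells exposed to compound for 24 h at 37 °C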
Outline: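 Acute cytotoxicity is scored as a concentration-dependent drop in intracellular ATP in human lymphoblastoid LYMP2-005 cells after 24 h compound treatment. ATP is quantified by luciferase luminescence, and AC50 is derived by Hill-equation modelling.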

[13] = Cell Viability - LYMP2-009 (AID 968);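 note: series mostly up to about 92 µM; cells exposed to compound for 24 h at 37 °C; nearly all actives have a fitted effect of over 55% in size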
[14] = Cell Viability - LYMP2-011 (AID 969); note: nearly all actives have a fitted effect of over 60% in size
Outline: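 Cells seeded at 2500 per well rest 5 hr before compound addition, then incubate 24 hr at 37 C. CellTiter-Glo reagent is added for 30 min at room temperature before luminescence detection.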

[15] = Cell Viability - LYMP2-013 (AID 970);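 note: series mostly up to about 92 µM; cells exposed to compound for 24 h at 37 °C; nearly all actives have a fitted effect of over 55% in size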
Outline: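 In complete culture medium, human lymphoblastoid cells were dosed for 24 hr at 37 C, with tetraoctylammonium bromide (6.4pM to 92 uM) as positive control. Viability reflects luciferase-based ATP signal; AC50 derived from concentration-response curves.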

[16] = Cell Viability - LYMP2-015 (AID 971); note: nearly all actives have a fitted effect of over 55% in size
Outline: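 AC50 values reflect Hill-model fits of ATP-based luminescence (CellTiter-Glo) from a human lymphoblastoid line, 2500 cells/well, treated 24 hr at 37 C.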

[17] = Cell Viability - LYMP2-017 (AID 972);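 note: series mostly up to about 92 µM; cells exposed to compound for 24 hours at 37 °C; nearly all actives have a fitted effect of over 55% in size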
Outline: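 In this qHTS format, lymphoblastoid cells in complete medium receive test compound for a day at 37 C before ATP content is quantified by luciferase luminescence. Reported AC50 figures come from standard Hill-equation curve fitting.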

[18] = Cell Viability - LYMP2-023 (AID 975)
Outline: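 In this qHTS, ATP-based luciferase luminescence (CellTiter-Glo) is quantified in human lymphoblastoid cells after 24 hr compound treatment at 37 C; tetraoctylammonium bromide serves as positive control. Concentration-response curves are Hill-fitted to give AC50.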

[19] = Cell Viability - LYMP2-019 (AID 973)
Outline: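 AC50 values come from Hill-equation modelling of qHTS concentration-response curves, where viability is measured as luciferase-based ATP luminescence in the lymphoblastoid line after 24 hr compound exposure in complete culture medium.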

[20] = Cell Viability - LYMP2-021 (AID 974)
Outline: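 In qHTS format, compounds are tested against 2500 lymphoblastoid cells per well for 24 h; viable cell number is inferred from ATP-driven luciferase light, and Hill-equation fitting yields AC50 values.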

Measured: Potency

CCCCCCC(=O)O
not listed: [19] | [20]
inactive: all other assays above

CC(C)(C)OC=O
not listed: [13] | [19] | [20]
inactive: all other assays above

c1ccsc1
not listed: [20]
inactive: all other assays above

[O-]/[N+](=N\O)c1ccccc1
not listed: [12]
inactive: all other assays above

CCCC=O
not listed: [16]
inactive: all other assays above

Nc1cccc2c(=O)[nH][nH]c(=O)c12
not listed: [16]
inactive: all other assays above

CC(C)=CCC/C(C)=C/C=O
not listed: [15]
inactive: all other assays above

CCCCOCCOCCSC#N
not listed: [12]
inactive: all other assays above

CC(=O)OCc1ccco1
not listed: [16]
inactive: all other assays above

CC(=O)Nc1ccc(N)cc1
not listed: [13] | [16]
inactive: all other assays above

CNC(=O)N(c1ccccc1)c1ccccc1
not listed: [16]
inactive: all other assays above

CC(C)=C1CCC(C)CC1=O (centres undefined)
not listed: [12]
inactive: all other assays above

NCCCCCCN
not listed: [12]
inactive: all other assays above

Cc1c(C(=O)O)cccc1[N+](=O)[O-]
not listed: [15]
inactive: all other assays above

Cc1ccc2oc(=O)ccc2c1
not listed: [10] | [12] | [13] | [19]
inactive: all other assays above

O=Cc1c(Cl)cccc1Cl
not listed: [12] | [16]
inactive: all other assays above

C1CCCC1
not listed: [7]
inactive: all other assays above

O=[N+]([O-])c1cc(C(F)(F)F)ccc1Cl
not listed: [10] | [13] | [15]
inactive: all other assays above

N#Cc1ccccc1
not listed: [12] | [15]
inactive: all other assays above

CC(=O)c1ccccc1[N+](=O)[O-]
not listed: [7]
inactive: all other assays above

Cc1ccc2ncccc2c1
not listed: [10]
inactive: all other assays above

C=Cc1ccc(C=C)cc1
not listed: [10]
inactive: all other assays above

C/C=C1\CC2C=CC1C2 (centres undefined)
not listed: [7] | [16]
inactive: all other assays above

Nc1c(Cl)cc(Cl)cc1Cl
not listed: [11]
inactive: all other assays above

CC(C)(C)OCC1CO1 (centres undefined)
not listed: [10]
inactive: all other assays above

CCC(C)O (centres undefined)
not listed: [11] | [12] | [19]
inactive: all other assays above

CC(C)(O)CCC(C)(C)O
not listed: [12] | [15]
inactive: all other assays above

O=P(O)(OCc1ccccc1)OCc1ccccc1
not listed: [12] | [20]
inactive: all other assays above

Cc1cccc(C(=O)O)c1
not listed: [12] | [20]
inactive: all other assays above

COC(=O)CCCC(=O)OC
not listed: [10] | [15]
inactive: all other assays above

Cc1ccc2cccnc2c1
not listed: [10] | [20]
inactive: all other assays above

COCCOC(=O)c1ccccc1C(=O)OCCOC
not listed: [12] | [15]
inactive: all other assays above

CC(=O)c1ccc([N+](=O)[O-])cc1
not listed: [7]
inactive: all other assays above

CC(O)COC(C)(C)C (centres undefined)
not listed: [7] | [19]
inactive: all other assays above

O=C(O[C@@H](C(=O)O)[C@@H](OC(=O)c1ccccc1)C(=O)O)c1ccccc1
not listed: [10]
inactive: all other assays above

CCC(=O)/C=C/C1C(C)=CCCC1(C)C (centres undefined)
not listed: [12] | [13] | [19]
inactive: all other assays above

CCNc1cc(O)ccc1C
not listed: [7]
inactive: all other assays above

CCC(O)C(C)(C)C (centres undefined)
not listed: [10]
inactive: all other assays above

O=Cc1ccc(CO)o1
not listed: [11] | [13]
inactive: all other assays above

O=C(O)c1ccc(CO)o1
not listed: [12] | [17] | [19] | [20]
inactive: all other assays above

O=Cc1ccccc1Cl
not listed: [7] | [20]
inactive: all other assays above

CCN(Cc1ccccc1)c1ccccc1
not listed: [10] | [12] | [16]
inactive: all other assays above

Cc1ccc(Cl)cc1N
not listed: [11] | [12] | [19]
inactive: all other assays above

O=C1C=CCCC1
not listed: [12] | [13] | [16] | [20]
inactive: all other assays above

Cc1ccc(C)c(O)c1
not listed: [12] | [19]
inactive: all other assays above

N#CCc1ccccc1[N+](=O)[O-]
not listed: [12] | [19]
inactive: all other assays above

Cc1ccccc1C(=O)O
not listed: [10] | [16]
inactive: all other assays above

O=C(O)CNC(=O)c1ccc([N+](=O)[O-])cc1
not listed: [12] | [19]
inactive: all other assays above

Cc1ccc(C)cc1
not listed: [10] | [11] | [20]
inactive: all other assays above

O=C(O)c1cccc([N+](=O)[O-])c1
not listed: [7]
inactive: all other assays above

O=[N+]([O-])c1ccc(CCO)cc1
not listed: [10] | [12] | [15] | [16] | [17] | [20]
inactive: all other assays above

ClC/C=C/CCl
not listed: [10] | [11] | [19]
inactive: all other assays above

CCCCCCCCN
not listed: [10] | [19]
inactive: all other assays above

Nc1cccc(C(F)(F)F)c1
not listed: [7]
inactive: all other assays above

O=C(O)c1c(Cl)cccc1Cl
not listed: [6]
inactive: all other assays above

CCCCC(CC)COCC1CO1 (centres undefined)
not listed: [5] | [12]
inactive: all other assays above
